A short description of experiment [1]: Nuclear factor erythroid 2-related factor 2/antioxidant responsive element (Nrf2/ARE) small molecule agonists: qHTS cell viability counter screen in human keratinocytes (AID 1919968; active = well fitted curve in the direction sought with a large enough effect in the repeat runs; an effect the other way counts as inactive or inconclusive; note: nearly all actives have a fitted effect of over 55% in size). In short, it runs like this: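 Stably transfected HaCaT (KeratinoSens), 1,500/well. Test agents in DMSO were applied for 23 h, 37 C/5% CO2. CellTiter-Fluor was incubated 1 h before the fluorescence read.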
A general note: In qHTS, concentration-response curves come from the screen itself.

The nature of experiment [2]: Nuclear factor erythroid 2-related factor 2/antioxidant responsive element (Nrf2/ARE) small molecule agonists: luciferase reporter gene qHTS assay in human keratinocytes (AID 1919969; note: nearly all actives have a fitted effect of over 35% in size). (A reporter such as luciferase makes a cellular process visible.)
The target in experiment [3] is Gonadotropin-releasing hormone receptor (Homo sapiens) (UniProt P30968). Briefly: Human gonadotropin-releasing hormone receptor (GnRHR) small molecule agonists, calcium flux assay in GnRHR-HEK293 cells (AID 1920063). Note: nearly all actives have a fitted effect of over 35% in size. In a few lines: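 Stable human GnRHR HEK293 line. 18 h plating, then calcium dye for 1 h at 37 C. Agonist-mode compound addition from DMSO stocks; fluorescence monitored 3 min.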
Chain of Gonadotropin-releasing hormone receptor (Homo sapiens) (P30968 whole entry, looked up): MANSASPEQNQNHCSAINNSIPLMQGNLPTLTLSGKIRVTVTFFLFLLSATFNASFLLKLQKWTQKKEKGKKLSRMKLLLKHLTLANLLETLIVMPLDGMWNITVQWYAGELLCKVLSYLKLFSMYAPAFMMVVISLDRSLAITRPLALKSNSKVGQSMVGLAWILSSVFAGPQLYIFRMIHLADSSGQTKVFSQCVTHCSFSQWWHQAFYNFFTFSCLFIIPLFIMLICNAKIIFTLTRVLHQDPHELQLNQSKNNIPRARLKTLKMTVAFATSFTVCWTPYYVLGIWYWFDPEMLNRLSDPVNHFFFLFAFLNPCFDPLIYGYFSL
In general terms: A change in cytosolic calcium serves as a functional read-out for many receptors and channels.

Experiment [4] concerns the target KiSS-1 receptor (Homo sapiens) (UniProt Q969F8). The experiment can be described thus: Human kisspeptin (KISS1R) small molecule agonists, calcium flux assay in KISS1R-HEK293 cells (AID 1920064; active = well fitted curve in the direction sought with a large enough effect in the repeat runs; an effect the other way counts as inactive or inconclusive). In short, it runs like this: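 After overnight (18 h) culture at 37 C/5% CO2, human KISS1R-HEK293 cells received calcium dye for 1 h, then test compound; emission at 540 nm (excitation 480 nm) was tracked for 3 min.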

Experiment [5] can be described thus: G protein-coupled receptor (GPCR) small molecule agonists, calcium flux assay: HEK293 wild type cell line counter screen (AID 1920065). In short, it runs like this:
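Following 18 h incubation at 37 C/5% CO2, plates got calcium dye for 1 h; compounds, ATP or DMSO were then pinned in and fluorescence followed kinetically (480/540 nm).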

A short description of experiment [6]: p53 small molecule agonists, cell-based qHTS assay with rat liver microsomes (AID 1963578). In a few lines:
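Read-out is beta-lactamase reporter fluorescence (LiveBLAzer, 2 h, room temperature, dark) in p53RE-bla cells treated 16 h at 37 C with compound, rat liver microsomes and NADPH, both 0.5 mg/mL final.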

Experiment [7] is described as follows: p53 small molecule agonists, cell-based qHTS assay with human liver microsomes: qHTS cell viability counter screen (AID 1963579). Note: nearly all actives have a fitted effect of over 45% in size. In a few lines:
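Cells carrying the p53 response-element beta-lactamase reporter are treated for 16 h at 37 C with test compounds in the presence of human liver microsomes and NADPH (both 0.5 mg/mL final); ATP-based CellTiter-Glo luminescence then reports viability.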

Experiment [8] is described as follows: p53 small molecule agonists, cell-based qHTS assay with rat liver microsomes: qHTS cell viability counter screen (AID 1963580). Note: nearly all actives have a fitted effect of over 45% in size. In a few lines: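 Luminescent ATP readout (CellTiter-Glo, 30 min at room temperature) reports viability of p53RE-bla HCT-116 cells after 16 h at 37 C with test compounds under metabolic activation by rat liver microsomes and NADPH at 0.5 mg/mL final each.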

A short description of experiment [9]: p53 small molecule agonists, cell-based qHTS assay: qHTS cell viability counter screen (AID 1963581). Note: nearly all actives have a fitted effect of over 45% in size. In a few lines:
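qHTS counter screen: 16 h compound exposure at 37 C of p53RE-bla HCT-116 cells (4,000 per well, seeded 5 h prior), cell viability by ATP luminescence.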

Experiment [10] in a line: p53 small molecule agonists, cell-based qHTS assay (AID 1963582; active = well fitted activation curve with a large enough effect in the signal ratio in the repeat runs, not every such curve was filed as active; the % refers to the signal ratio). In a few lines: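 Measured: fluorescence from cleaved LiveBLAzer substrate. System: p53RE-bla cells, 16 h compound treatment at 37 C, 2 h substrate step at room temperature.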
Experiment [11] is described as follows: cAMP Responsive Elements (CRE) small molecule agonists, cell-based qHTS assay (AID 1963590). In a few lines: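 Test agents in DMSO were incubated 3 h at 37 C/5% CO2 with CRE-bla HEK 293T cells seeded 18 h earlier; LiveBLAzer B/G FRET substrate was added and read after 2 h at room temperature.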
A short description of experiment [12]: cAMP Responsive Elements (CRE) small molecule antagonists, cell-based qHTS assay (AID 1963591; active = well fitted inhibition curve with a large enough effect in the signal ratio in the repeat runs, not every such curve was filed as active; the % refers to the signal ratio). In short, it runs like this:
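Reporter line CRE-bla HEK 293T in dialyzed-FBS DMEM; cells preincubated 18 h, treated 3 h with compound plus NKH477 (0.25 uM final); LiveBLAzer FRET, 2 h RT.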

In experiment [13] the target is Beta-2 adrenergic receptor (Homo sapiens) (UniProt P07550). The experiment can be described thus: Adrenergic beta2 receptor (ADRB2) small molecule antagonists, cell-based qHTS assay (AID 1963592). Note: series mostly up to about 92 µM; nearly all actives have a fitted effect of over 50% in size. In short, it runs like this:
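Assay format: CHO-ADRB2 cells, 18-20hr seeding at 37C/5% CO2, then compound plus 1nM isoproterenol agonist mix for 0.5hr RT. Homogeneous time-resolved fluorescence cAMP detection after 1hr, expressed as 665/615 nm ratio.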

Experiment [14] concerns the target D(2) dopamine receptor (Homo sapiens) (UniProt P14416). Briefly: Dopamine D2 receptor (DRD2) small molecule agonists, cell-based qHTS assay (AID 1963594). Note: nearly all actives have a fitted effect of over 35% in size. In a few lines:
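HEK293 cells stably expressing DRD2 were cultured 24 h at 37 C, then given Ro20-1724 (0.1 mM final) and compounds for 10 min at room temperature. NKH477 (200nM) was then added for 30 min. cAMP was read by HTRF.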

Experiment [15] concerns the target 5-hydroxytryptamine receptor 2A (Homo sapiens) (UniProt P28223). Briefly: 5-hydroxytryptamine receptor 2A (HTR2A) small molecule antagonists, cell-based qHTS assay (AID 1963586). Note: nearly all actives have a fitted effect of over 45% in size. In a few lines:
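CHO cells stably expressing human HTR2A were plated for 18 h at 37 C, then loaded with calcium dye for 1 h. Compounds were preincubated 5 min at room temperature before DOI (4 nM solution) was added. Kinetic fluorescence was read for 3 min.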

The target is the same in experiment [16]. Briefly: 5-hydroxytryptamine receptor 2A (HTR2A) small molecule agonists, cell-based qHTS assay (AID 1963587). Note: nearly all actives have a fitted effect of over 30% in size. In short, it runs like this:
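HTR2A-CHO cells, plated 18 h at 37 C/5% CO2, dye-loaded 1 h at 37 C; compounds in DMSO added by pin tool (agonist mode). Intracellular calcium flux read as kinetic fluorescence on FDSS over 2 min at 1 s intervals.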

In experiment [17] the target is Muscarinic acetylcholine receptor M1 (Homo sapiens) (UniProt P11229). Briefly: Cholinergic receptor muscarinic 1 (CHRM1) small molecule antagonists, cell-based qHTS assay (AID 1963588). Note: nearly all actives have a fitted effect of over 40% in size. Note: potency is the fitted concentration of half-maximal effect. In a few lines: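 Compounds were tested at 15 concentrations in three independent runs. Dye-loaded CHRM1-CHO cells were exposed 5 min at room temperature before stimulation by acetylcholine added at 50nM. Intracellular calcium was read kinetically on FDSS for 3 min.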
Chain of Muscarinic acetylcholine receptor M1 (Homo sapiens) (P11229 whole entry, looked up): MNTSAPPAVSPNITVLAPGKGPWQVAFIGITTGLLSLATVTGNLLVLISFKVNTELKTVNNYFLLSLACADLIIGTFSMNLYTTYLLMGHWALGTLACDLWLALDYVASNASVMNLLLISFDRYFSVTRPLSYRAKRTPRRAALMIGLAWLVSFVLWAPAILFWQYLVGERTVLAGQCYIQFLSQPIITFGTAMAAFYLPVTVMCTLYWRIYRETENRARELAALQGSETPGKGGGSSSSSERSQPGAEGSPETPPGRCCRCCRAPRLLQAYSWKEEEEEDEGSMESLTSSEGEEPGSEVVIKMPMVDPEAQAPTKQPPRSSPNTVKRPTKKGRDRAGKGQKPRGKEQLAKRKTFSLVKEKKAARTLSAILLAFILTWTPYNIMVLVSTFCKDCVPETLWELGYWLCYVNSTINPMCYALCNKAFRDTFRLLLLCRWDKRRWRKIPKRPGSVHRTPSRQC

In experiment [18] the target is D(2) dopamine receptor (Homo sapiens) (UniProt P14416). Briefly: Dopamine D2 receptor (DRD2) small molecule antagonists, cell-based qHTS assay (AID 1963595; active = well fitted inhibition curve with a large enough effect in the signal ratio in the repeat runs, with a control signal flat; the % refers to the signal ratio). In a few lines: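 Stable D2 receptor HEK293 line, 24 h after seeding. Compound preincubated 10 min, then quinpirole (12 nM) with forskolin analogue NKH477 (200 nM), 30 min, room temperature. Detection by time-resolved FRET of cAMP.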
Chain of D(2) dopamine receptor (Homo sapiens) (P14416 whole entry, looked up): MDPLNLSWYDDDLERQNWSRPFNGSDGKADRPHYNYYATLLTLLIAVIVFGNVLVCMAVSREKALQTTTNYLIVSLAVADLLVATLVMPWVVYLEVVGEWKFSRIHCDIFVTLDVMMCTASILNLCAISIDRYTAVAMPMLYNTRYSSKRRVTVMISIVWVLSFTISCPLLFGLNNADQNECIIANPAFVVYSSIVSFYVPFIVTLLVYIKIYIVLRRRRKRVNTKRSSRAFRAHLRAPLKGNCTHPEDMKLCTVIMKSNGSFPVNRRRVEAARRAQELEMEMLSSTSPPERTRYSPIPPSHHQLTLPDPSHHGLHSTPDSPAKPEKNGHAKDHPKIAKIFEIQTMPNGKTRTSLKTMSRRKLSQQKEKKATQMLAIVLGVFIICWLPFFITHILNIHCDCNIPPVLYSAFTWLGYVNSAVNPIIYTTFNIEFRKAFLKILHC

Experiment [19] concerns the target Muscarinic acetylcholine receptor M1 (Homo sapiens) (UniProt P11229). The experiment can be described thus: Cholinergic receptor muscarinic 1 (CHRM1) small molecule agonists, cell-based qHTS assay (AID 1963589). Note: nearly all actives have a fitted effect of over 35% in size. Note: potency is the fitted concentration of half-maximal effect. In short, it runs like this:
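Kinetic fluorescence (1 s intervals) of calcium-sensitive dye in human M1 CHO cells after compound addition; cells pre-incubated 18 h at 37 C/5% CO2 and dye-loaded 1 h.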

The target of experiment [20] is Beta-2 adrenergic receptor (Homo sapiens) (UniProt P07550). Briefly: Adrenergic beta2 receptor (ADRB2) small molecule agonists, cell-based qHTS assay (AID 1963593).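 Note: CHO cells stably overexpressing human ADRB2.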 In a few lines:
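CHO cells stably over-expressing ADRB2 were plated overnight at 37C, then dosed with compounds plus a stimulation mix containing 100uM IBMX and 25uM Ro-20-1724 for 0.5hr at room temperature. cAMP was measured by HTRF competition, 1hr.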

A number with no mark means an inactive call. Results filed as inconclusive are left out. Activity calls are given as the source filed them. Unless noted, calls come from the whole dose curve.

Chain of KiSS-1 receptor (Homo sapiens) (Q969F8 whole entry, looked up): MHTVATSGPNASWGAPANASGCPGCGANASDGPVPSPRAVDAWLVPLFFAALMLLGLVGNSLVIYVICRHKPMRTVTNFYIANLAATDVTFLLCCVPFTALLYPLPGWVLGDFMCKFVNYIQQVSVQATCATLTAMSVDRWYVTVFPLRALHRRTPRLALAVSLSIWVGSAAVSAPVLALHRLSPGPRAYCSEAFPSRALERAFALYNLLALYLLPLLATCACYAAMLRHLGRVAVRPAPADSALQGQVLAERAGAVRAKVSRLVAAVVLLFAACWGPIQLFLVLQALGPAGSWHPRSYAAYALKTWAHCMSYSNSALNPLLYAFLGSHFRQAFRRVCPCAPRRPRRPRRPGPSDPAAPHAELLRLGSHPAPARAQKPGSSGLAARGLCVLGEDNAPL
Chain of Beta-2 adrenergic receptor (Homo sapiens) (P07550 whole entry, looked up): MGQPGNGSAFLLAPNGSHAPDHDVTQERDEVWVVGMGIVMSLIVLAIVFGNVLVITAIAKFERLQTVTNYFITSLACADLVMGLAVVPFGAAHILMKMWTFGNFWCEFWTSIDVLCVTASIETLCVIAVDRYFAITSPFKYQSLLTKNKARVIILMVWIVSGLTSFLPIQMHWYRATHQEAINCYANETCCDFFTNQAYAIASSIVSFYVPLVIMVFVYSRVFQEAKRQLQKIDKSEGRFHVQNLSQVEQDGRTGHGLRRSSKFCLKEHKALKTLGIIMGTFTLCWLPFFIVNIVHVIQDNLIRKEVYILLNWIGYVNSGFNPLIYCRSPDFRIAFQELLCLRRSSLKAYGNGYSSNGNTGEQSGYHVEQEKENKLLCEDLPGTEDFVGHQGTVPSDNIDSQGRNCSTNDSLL
Chain of 5-hydroxytryptamine receptor 2A (Homo sapiens) (P28223 whole entry, looked up): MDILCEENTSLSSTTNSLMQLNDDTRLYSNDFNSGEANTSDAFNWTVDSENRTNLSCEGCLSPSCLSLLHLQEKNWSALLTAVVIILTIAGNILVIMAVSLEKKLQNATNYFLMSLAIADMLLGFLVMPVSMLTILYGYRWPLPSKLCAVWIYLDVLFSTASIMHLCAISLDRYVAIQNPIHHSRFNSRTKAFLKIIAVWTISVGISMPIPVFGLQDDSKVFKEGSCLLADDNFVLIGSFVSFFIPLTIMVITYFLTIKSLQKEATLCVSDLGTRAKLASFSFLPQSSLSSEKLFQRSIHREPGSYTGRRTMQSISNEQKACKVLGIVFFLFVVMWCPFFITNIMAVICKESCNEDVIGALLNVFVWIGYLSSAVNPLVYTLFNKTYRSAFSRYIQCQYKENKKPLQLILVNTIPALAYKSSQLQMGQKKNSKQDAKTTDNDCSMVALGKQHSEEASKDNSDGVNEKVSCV

Turning to `CO[C@@]1(NC(=O)CSCC#N)C(=O)N2C(C(=O)O)=C(CSc3nnnn3C)CS[C@@H]21`, the Potency entry in experiment [1], in [2], in experiment [3], in experiment [6], in experiment [7] and in [8] was “inactive” each time. Also, the Potency result in [9], in [10], in experiment [11], in experiment [12], in experiment [13] and in [14] was “inactive” in each case. Moreover, the outcome in [4] and in [5] was inactive.
On to `CO[Si](CCC1CCC2OC2C1)(OC)OC` (stereo unspecified), for which the Potency entry in experiment [1], in [2], in [3], in experiment [6], in experiment [7] and in [8] was “inactive” throughout. In addition, the Potency result in experiment [9], in experiment [10], in experiment [15], in [16], in experiment [17] and in [11] was “inactive” each time. Further, the Potency result in experiment [12], in experiment [13], in experiment [14] and in experiment [18] was “inactive” in each case. Also, the outcome in [4] and in experiment [5] was inactive.
For the compound `C=C1C[C@@]23CC[C@H]4[C@@](C)(CCC[C@@]4(C)C(=O)O[C@@H]4O[C@H](CO)[C@@H](O)[C@H](O)[C@H]4O)[C@@H]2CC[C@]1(O[C@@H]1O[C@H](CO)[C@@H](O)[C@H](O[C@@H]2O[C@H](CO)[C@@H](O)[C@H](O)[C@H]2O)[C@H]1O[C@@H]1O[C@H](CO)[C@@H](O)[C@H](O)[C@H]1O)C3`, the Potency result in experiment [1], in experiment [2], in experiment [3], in experiment [6], in [7] and in experiment [8] was “inactive” throughout. The Potency result in experiment [9], in [10], in experiment [15], in experiment [17], in experiment [19] and in experiment [11] was “inactive” each time. Also, the Potency result in experiment [13], in experiment [14] and in experiment [18] was “inactive” throughout. For the same compound, the result in [4] and in [5] was inactive.
As to `Cc1oc(=O)oc1COC(=O)[C@@H]1N2C(=O)[C@@H](NC(=O)[C@H](N)c3ccccc3)[C@H]2SC1(C)C`, the Potency result in experiment [1], in experiment [2], in experiment [3], in experiment [6], in experiment [7] and in [8] was “inactive” in each case. The Potency entry in experiment [9], in experiment [10], in experiment [15], in [16], in experiment [17] and in [19] was “inactive” each time. The Potency result in [11], in experiment [12], in experiment [13], in experiment [14] and in experiment [18] was “inactive” each time. The outcome in [4] and in experiment [5] was inactive.
`Cc1cc(O)c(C)c(C)c1O`: the Potency result in [1], in experiment [2], in experiment [3], in experiment [6], in experiment [7] and in experiment [8] was “inactive” each time. Besides, the Potency entry in [9], in [10], in experiment [15], in experiment [16], in experiment [19] and in experiment [11] was “inactive” in each case. The Potency result in [14] and in experiment [18] was “inactive” in each case. The outcome in [4] and in experiment [5] was inactive.
As to `C=CCON/C(CCC)=C1\C(=O)CC(C)(C)C(C(=O)OC)=C1O`, the Potency entry in experiment [1], in experiment [2], in experiment [3], in [6], in experiment [7] and in experiment [8] was “inactive” throughout. Further, the Potency result in experiment [9], in experiment [10], in experiment [15], in experiment [16], in [17] and in experiment [11] was “inactive” throughout. In addition, the Potency entry in [12], in experiment [13], in experiment [14] and in experiment [18] was “inactive” throughout. Also, the result in [4] and in [5] was inactive. In experiment [19], the Potency is 4.84 µM (active).
`CO/N=C(\C(=O)N[C@@H]1C(=O)N2C(C(=O)O)=C(CSc3nc(=O)c(O)nn3C)CS[C@H]12)c1csc(N)n1`: the Potency entry in [1], in [2], in [3], in experiment [6], in experiment [7] and in [8] was “inactive” throughout. The Potency result in [9], in experiment [10], in experiment [15], in experiment [19], in [12] and in experiment [13] was “inactive” in each case. The Potency entry in experiment [20], in [14] and in [18] was “inactive” each time. For the same compound, the result in experiment [4] and in experiment [5] was inactive. For the same compound, the Potency in experiment [17] is 0.516 µM (active).

The record behind these values is PubChem BioAssay (Tox21).
